Values joined by “and” are separate entries in the source; they are usually repeats but may differ in a detail not shown here. Equal values may be shown once. Records with an inconclusive call do not appear. The source holds several records for some structures; these can differ, active in one and inactive in another. Active and inactive are the calls of the source. Unless noted, calls follow the shape of the dose curve; as a rule, active = well fitted curve in the direction sought with a large enough effect; inconclusive = small, poorly fitted or top-dose-only effect, or another doubt; inactive = no such curve, though single readings can be large; an effect the other way counts as inactive or inconclusive.
Columns and labels:
[1] = qHTS assay for small molecule antagonists of the retinoid-related orphan receptor gamma (ROR-gamma) signaling pathway - cell viability counter screen (AID 720652; active = well fitted curve in the direction sought with a large enough effect in the repeat runs; an effect the other way counts as inactive or inconclusive;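 also: compound exposure lasted 16 hr before ATP read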; also: potency is read from the fitted curve at half-maximal effect)
Procedure, shortened: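 Cytotoxicity is quantified via intracellular ATP (CellTiter-Glo luminescence) in doxycycline-induced CHO ROR response element-luciferase reporter cells treated with compound for 16 hr at 37 C, 5% CO2.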

[2] = qHTS assay for small molecule agonists of the antioxidant response element (ARE) signaling pathway measured by Nrf2-dependant transcriptional activity - cell viability counter screen (AID 720653; active = well fitted curve in the direction sought with a large enough effect in the repeat runs; an effect the other way counts as inactive or inconclusive; also: potency is read from the fitted curve at half-maximal effect; as to max response: % is scaled to controls: 0 for no effect and ±100 for the full control effect); conditions: ARE-bla HepG2 viability, CellTiter-Glo ATP luminescence, 16 h; max response: stronger effect = lower value
Procedure, shortened: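 Cytotoxicity counter screen: intracellular ATP quantified by CellTiter-Glo luminescence in the same ARE-bla HepG2 plates, after 16 h compound exposure and a 2 h beta-lactamase substrate step.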

[3] = qHTS Assay for Identifying Gametocytocidal Compounds (AID 743244); also: potency is read from the fitted curve at half-maximal effect;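 as to max response: % is scaled to controls: 0 for no effect and ±100 for the full control effect; actives lower the fluorescent signal which means gametocytes are killed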; conditions: P. falciparum 3D7 stage III-V gametocytes, alamarBlue, 72 h; max response: stronger effect = lower value
Procedure, shortened: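 In this qHTS viability screen, late-stage 3D7 gametocytes are incubated with compound for 72 h, then with alamarBlue for 24 h; reduced resorufin fluorescence marks killing.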

[4] = qHTS assay for cell viability of HEK293 cells (AID 743288); conditions: ATP luminescence (CellTiter-Glo), 18 h; max response: stronger effect = lower value; also: nearly all actives have a fitted effect of over 50% in size; also: potency is read from the fitted curve at half-maximal effect; as to max response: % is scaled to controls: 0 for no effect and ±100 for the full control effect
Procedure, shortened: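 Total intracellular ATP, measured with a luciferase-coupled reagent, indicates the number of viable HEK293 cells. Exposure to test chemicals lasts 18 h at 37 C in 1,536-well format at 2,000 cells/well.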

[5] = qHTS assay for cell viability of the p53RE-bla HCT-116 cell line (AID 743292); also: % is scaled to controls: 0 for no effect and ±100 for the full control effect; nearly all actives have a fitted effect of over 55% in size
Procedure, shortened: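 ATP-based luminescence, 16 h compound exposure at 37 C, p53RE-bla HCT-116 cells at 4,000/well.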

[6] = target: T1, Hexokinase-4 (Homo sapiens) + Glucokinase regulatory protein (Homo sapiens) (UniProt P35557+Q14397); test: qHTS assay for inhibitors of recombinant human GCK-GKRP interaction: Diaphorase-coupled assay (AID 743205)
Procedure, shortened: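 A kinetic fluorescence read (Ex 525/Em 590 nm, every minute for 30 minutes) tracked resorufin from a G6PDH-diaphorase coupled GCK reaction. It contained 10 nM GST-GCK, 10 nM FLAG-GKRP, 5 mM glucose, 0.4 mM ATP in Hepes pH 7.6. Normalized to with/without-enzyme DMSO controls.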

[7] = target: T1, Hexokinase-4 (Homo sapiens) + Glucokinase regulatory protein (Homo sapiens); test: qHTS assay for inhibitors of recombinant human GCK-GKRP interaction: ADP-Glo assay (AID 743206);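 also: plate controls were DMSO plus enzyme for no effect and no enzyme for full effect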
Procedure, shortened: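 GST-GCK and FLAG-GKRP (15 nM each in the dispensed mix, with 2 uM S6P) react with 0.4 mM ATP and 5 mM glucose (final) in Hepes pH 7.6 for 60 min at room temperature. ADP is measured by ADP-Glo luminescence.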

[8] = target: T1, Hexokinase-4 (Homo sapiens) + Glucokinase regulatory protein (Homo sapiens); test: qHTS assay for inhibitors of recombinant human GCK-GKRP interaction: HTRF assay (AID 743207);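 also: 0% = DMSO with GCK present and -100% = DMSO wells lacking GCK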
Procedure, shortened: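 After 60 min equilibration at room temperature with anti-FLAG XL665 and anti-GST antibodies, FRET ratio (665/615 nm, excitation 320 nm) was read. Proteins: GST-GCK and FLAG-GKRP, each 5 nM, plus 2 uM S6P, pH 7.1 buffer; GCK-free wells define minimum signal.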

T1 sequence (P35557 whole entry, looked up): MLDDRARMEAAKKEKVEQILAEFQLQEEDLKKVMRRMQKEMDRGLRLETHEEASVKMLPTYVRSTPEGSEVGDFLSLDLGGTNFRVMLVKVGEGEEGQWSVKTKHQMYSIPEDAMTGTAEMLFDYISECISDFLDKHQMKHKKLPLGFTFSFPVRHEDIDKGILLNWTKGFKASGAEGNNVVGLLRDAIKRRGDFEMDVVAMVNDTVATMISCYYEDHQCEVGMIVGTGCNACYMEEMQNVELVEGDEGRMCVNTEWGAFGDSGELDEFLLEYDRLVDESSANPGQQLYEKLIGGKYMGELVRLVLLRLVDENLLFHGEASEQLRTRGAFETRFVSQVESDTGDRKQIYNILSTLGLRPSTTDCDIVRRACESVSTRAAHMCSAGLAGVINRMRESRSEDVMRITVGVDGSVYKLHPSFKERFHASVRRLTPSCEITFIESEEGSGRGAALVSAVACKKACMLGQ
T1 sequence (Q14397 whole entry, looked up): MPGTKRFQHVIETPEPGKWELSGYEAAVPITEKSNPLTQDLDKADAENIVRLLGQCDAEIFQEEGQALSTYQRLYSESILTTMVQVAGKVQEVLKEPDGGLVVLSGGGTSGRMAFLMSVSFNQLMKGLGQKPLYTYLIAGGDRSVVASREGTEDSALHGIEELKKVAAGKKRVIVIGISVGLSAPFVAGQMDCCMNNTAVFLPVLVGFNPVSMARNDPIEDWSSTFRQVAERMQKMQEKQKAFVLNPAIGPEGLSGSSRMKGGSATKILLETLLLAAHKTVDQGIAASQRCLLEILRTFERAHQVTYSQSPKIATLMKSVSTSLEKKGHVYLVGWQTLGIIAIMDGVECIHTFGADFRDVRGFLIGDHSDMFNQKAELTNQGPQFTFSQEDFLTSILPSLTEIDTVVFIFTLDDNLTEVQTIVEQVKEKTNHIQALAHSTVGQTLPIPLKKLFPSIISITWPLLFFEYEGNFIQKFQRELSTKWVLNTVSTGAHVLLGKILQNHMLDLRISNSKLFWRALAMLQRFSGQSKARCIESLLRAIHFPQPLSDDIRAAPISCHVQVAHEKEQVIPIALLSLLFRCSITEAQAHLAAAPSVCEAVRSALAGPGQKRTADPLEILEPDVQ

CC(C)CCON=O
inactive: Potency [1] | max response [2] 1.97% | max response [3] -1.81% | max response [4] -5.29% | Potency [5]

O=C1C2CC=CCC2C(=O)N1SC(Cl)(Cl)Cl (configuration not stated)
active: Potency [1] 29.8 µM | Potency [2] 28.2 µM | Potency [4] 10 µM
inactive: max response [2] -23.3% | Potency [5]

CCCCCCCCOC(=O)c1ccccc1C(=O)OCCCCCCCC
inactive: max response [2] -5.46% and -4.31% | max response [3] -1.95% | max response [4] -2.74% and -18% | Potency [5]

ClC(Cl)(Cl)Cl
inactive: Potency [1] | max response [2] 14.9% and -6.99% | max response [4] -6.99% and 5.96% | Potency [5]

O=[N+]([O-])c1ccc(F)c([N+](=O)[O-])c1
inactive: max response [2] -6.71% | max response [3] 6.65% | Potency [5]
active: Potency [1] 59.6 µM

NNC(N)=O
inactive: Potency [1] | max response [2] 4.7% | Potency [6] | outcome [7] | outcome [8] | max response [3] 14.6% | max response [4] -7.58% | Potency [5]

C[C@H]1CCC[C@H](O)CCCCCc2cc(O)cc(O)c2C(=O)O1
inactive: Potency [1] | max response [2] -13.4% | max response [3] 5.29% | max response [4] -4.88% | Potency [5]

O=C/C=C/c1ccccc1
inactive: Potency [1] | max response [2] 12.8% and -6.35% | max response [3] 4.39% | max response [4] -23.6% | Potency [5]

O=C1CCO1
inactive: Potency [1] | max response [2] 5.4% | max response [3] 11.4% | max response [4] 5.83% | Potency [5]

[Cl-].[Cl-].[Hg+2]
active: Potency [1] 1.68 µM | Potency [4] 44.7 µM
inactive: max response [2] -13.5% | Potency [5]

O=C(O)c1cc[c]([Hg][Cl])cc1
inactive: max response [2] 8.27% | Potency [6] | outcome [7] | outcome [8] | max response [3] 33.9% | max response [4] -11.9% | Potency [5]

ClC1C(Cl)C(Cl)C(Cl)C(Cl)C1Cl (configuration not stated)
inactive: max response [2] -5.28% [middle of 4 runs] | max response [3] 4.65% | max response [4] -11% [middle of 4 runs] | Potency [5]

COCC(C)N(C(=O)CCl)c1c(C)csc1C (configuration not stated)
inactive: max response [2] -1.95% | max response [3] -1.03% | max response [4] -15.8% | Potency [5]

CC(C)(C)c1cc(C=C(C#N)C#N)cc(C(C)(C)C)c1O
inactive: Potency [6] | outcome [7] | outcome [8]

c1ccc2c(N3CCNCC3)cccc2c1
inactive: Potency [6] | outcome [7] | outcome [8]

CCCCCCC(C)(C)c1ccc([C@@H]2C[C@H](O)CC[C@H]2CCCO)c(O)c1
inactive: Potency [6] | outcome [7] | outcome [8]

C=CCN=C=S
inactive: max response [2] 9.92% | max response [3] -13.2% | max response [4] -7.74% | Potency [5]

COc1ccc2[nH]cc(CCN)c2c1
inactive: Potency [6] | outcome [7] | outcome [8] | max response [3] 15.8%

COc1ccc(CNC(=O)/C=C/c2ccc3[nH]cc(CCN(C)C)c3c2)cc1
inactive: Potency [6] | outcome [7] | outcome [8] | max response [3] -2.88%

C[C@]12Cc3cn4c(nc3C=C1CCC1C2CC[C@@]2(C)[C@H]1CC[C@@]2(O)C#N)nc1ccccc14 (some centres not stated)
inactive: Potency [6] | outcome [7] | outcome [8]

O=C1CC[C@@]2(O)C3Cc4ccc(O)c5c4C2(CCN3CC2CC2)[C@H]1O5 (some centres not stated)
inactive: Potency [6] | outcome [7] | outcome [8] | max response [3] 16.9%

CC(C)Nc1ccc(Nc2ccccc2)cc1
inactive: max response [2] -21.1% | Potency [5]
active: Potency [3] 10 µM

C[N+]1(C)CCN(c2ccccc2)CC1
inactive: Potency [6] | outcome [7] | outcome [8] | max response [3] -6.92%

O=[N+]([O-])C(Br)(CO)CO
active: Potency [4] 50.1 µM
inactive: max response [2] -12.6% | Potency [5]

OCc1cnc[nH]1
inactive: Potency [6] | outcome [7] | outcome [8]

NCCc1c[nH]c2ccc(C(N)=O)cc12
inactive: Potency [6] | outcome [7] | outcome [8]

C[N+]1(C)CCOC(O)(c2ccc(-c3ccc(C4(O)C[N+](C)(C)CCO4)cc3)cc2)C1 (configuration not stated)
inactive: Potency [6] | outcome [7] | outcome [8] | max response [3] 5.92%

CCCN(CCC)[C@H]1CCc2c(F)ccc(O)c2C1
inactive: Potency [6] | outcome [7] | outcome [8]

CCn1cnc2c(Nc3cccc(Cl)c3)nc(N[C@@H]3CCCC[C@@H]3N)nc21
inactive: Potency [6] | outcome [7] | outcome [8]

C[N+](C)(C)CC#CCOC(=O)Nc1cccc(Cl)c1
inactive: Potency [6] | outcome [7] | outcome [8] | max response [3] 12.7%

From PubChem BioAssay (NCATS)
